As usually defined, the inhibition is the relative decrease from the control value, in per cent.

Values without a mark were called inactive. This is one part of the list. Activity calls are given as the source filed them.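 The calls were made as follows, unless noted: active = inhibition above the mean of solvent-only control wells plus 3 SD, cutoff set per campaign (cut at about 13% in these data); inactive = the rest.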

Test [1] can be described thus: blockers of IL-6 STAT3 signaling – U3A cells, luciferase, luminescence, confirmation (AID 1265;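 active = inhibition above the hit cutoff computed for the primary STAT3 screen, cut at about 44% in these data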;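 also: 0% = IL-6 plus DMSO and 100% = IL-6 plus nifuroxazide control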). As to conditions: IL-6 STAT3 luciferase reporter, at 5.7 µM, stronger effect = higher value, cell line lacks STAT1. A general note: Reporter assays use an easily measured gene product as a stand-in for the process of interest.
Test [2] is described as follows: inhibition of TNF-alpha-driven NF-kB transcription – cell-based, HEK293T, luciferase, TNF-alpha stimulus, counter-screen for STAT3 inhibitor project, confirmation (AID 1308).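 Also: 0% = TNF-alpha with DMSO and 100% = TNF-alpha with MG high control.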 Particulars: HEK293T NF-kB luciferase reporter, TNF-alpha induced; at 5.7 µM; stronger effect = higher value. On the technique in general: The purpose of a counterscreen is to sort out artefacts and off-target activity.

A short description of test [3]: inhibition of STAT1-driven transcription – cell-based, NIH 3T3, luciferase luminescence, IFN-gamma, counter-screen for STAT3 inhibitor project, confirmation (AID 1317;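 active = inhibition above the mean plus 3 SD of solvent-only control wells, limit set per screening run, cut at about 16% in these data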;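 also: 0% = DMSO with IFN-gamma and 100% = nifuroxazide control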). Particulars: NIH 3T3 STAT1-luciferase reporter, IFN-gamma induced, at 5.7 µM, stronger effect = higher value.
A short description of test [4]: VP16-driven transactivation reporter suppression – cell-based, luminescence, HEK293, counter-screen for COUP-TFII antagonist project (AID 687007; in the data active = inhibition above about 13%). As to conditions: HEK293 Gal4-VP16 luciferase reporter, at 8.5 µM, stronger effect = higher value.
For test [5], the target named is COUP transcription factor 2 (Homo sapiens) (UniProt P24468). Put plainly: retest of COUP-TFII reporter suppressors – cell-based, luciferase reporter, HEK293, triplicate, confirmation (AID 687008;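 active = mean inhibition over three repeats above a set limit taken from the earlier primary screen, cut at about 38% in these data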;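 also: 100% = cells given the luciferase reporter alone without the COUP-TF2 vector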). Particulars: HEK293 NGFI-A luciferase reporter, luminescence; at 8.5 µM; stronger effect = higher value.
Test [6] addresses Oxysterols receptor LXR-beta (Homo sapiens) (UniProt P55055). Put plainly: nonspecific reporter activation via LXR – cell-based, luminescence, HEK293, H. contortus campaign, counter-screen for hcDAF-12 agonist project, confirmation (AID 743027;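 active = mean percent activation of the reporter above a cutoff set as the average over tested compounds plus their standard deviation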). Particulars: HEK293 Gal4-LXR tk-luc reporter, 24 h, at 6.8 µM, stronger effect = higher value, normalized: DMSO 0%, positive control 100%.
Test [7] relates to Nuclear hormone receptor DAF-12 (Haemonchus contortus). As to the kind of experiment: hcDAF-12 luciferase reporter activation, retest – cell-based, luminescence, HEK293, lit1-tk-luc, triplicate, confirmation (AID 743032;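 active = mean activation across triplicate tests above the threshold derived from the earlier primary screen, cut at about 5.5% in these data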;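 also: 0% = DMSO only wells and 100% = 3 µM Δ7-dafachronic acid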). Particulars: HEK293 hcDAF-12 lit1-tk-luc reporter, at 6.8 µM, stronger effect = higher value, % of Δ7-dafachronic acid response.
For test [8], the target named is Peroxisome proliferator-activated receptor gamma (Homo sapiens) (UniProt P37231). Put plainly: retested PPARg-SRC-2 recruitment enhancers – biochemical, HTS, confirmation (AID 1297; in the data active = activation above about 22%;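 also: 0% = vehicle alone and 100% = reference agonist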). Particulars: biochemical SRC-2 recruitment by PPARgamma; at 8 µM; stronger effect = higher value.
For test [9] the target is unchanged. As to the kind of experiment: retest of SRC-1 recruitment enhancers for PPARgamma – biochemical, confirmation (AID 1300; in the data active = activation above about 20%;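 also: 0% = vehicle wells and 100% = reference agonist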). Particulars: PPARgamma–SRC-1 coactivator recruitment biochemical assay; at 8 µM; stronger effect = higher value.
Test [10] addresses Peroxisome proliferator-activated receptor gamma (Homo sapiens) + Nuclear receptor coactivator 3 (Homo sapiens) (UniProt P37231+Q9Y6Q9). As to the kind of experiment: agonists promoting SRC-3 binding to PPARgamma – biochemical, confirmation (AID 1301; in the data active = activation above about 24%;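 also: 0% = vehicle wells and 100% = reference agonist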). Particulars: biochemical PPARgamma-SRC-3 coactivator recruitment, agonist mode; at 8 µM; stronger effect = higher value.
Test [11] in a line: StAR promoter reporter inhibitors, counter-screen for LRH-1 inverse agonist project, cell-based, luminescence, high throughput (AID 651611; in the data active = inhibition above about 28%). Particulars: StAR promoter luciferase reporter counterscreen, at 3.6 µM, stronger effect = higher value.
For test [12], the target named is Nuclear receptor subfamily 5 group A member 2 (Homo sapiens) (UniProt O00482). Put plainly: NR5A2 activity suppression in reporter cells – cell-based, luminescence, confirmation (AID 651613; in the data active = inhibition above about 42%;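 also: HEK293T cells co-transfected with LRH-1 and StAR promoter luciferase reporter; 0% = vehicle wells and 100% = parental cells lacking receptor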). Particulars: cell-based LRH-1 luciferase reporter, inverse agonism; at 3.6 µM; stronger effect = higher value.
Test [13] deals with Steroidogenic factor 1 (Homo sapiens) (UniProt Q13285). As to the kind of experiment: inverse agonism at SF1 nuclear receptor – cell-based, luminescence, high throughput, counter-screen for LRH-1 inverse agonist project (AID 651614; in the data active = inhibition above about 44%;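 also: cells cotransfected with StAR promoter reporter and SF1 expression vector; 0% = vehicle on cells with receptor and 100% = vehicle on cells lacking receptor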). Particulars: cell-based SF1 luciferase reporter, at 3.6 µM, stronger effect = higher value.
Test [14] can be described thus: compounds suppressing VP16-driven luciferase signal – cell-based, luminescence, high throughput, counter-screen for LRH-1 inverse agonist project (AID 651615; in the data active = inhibition above about 33%). As to conditions: Gal4-VP16 luciferase reporter cells, at 3.6 µM, stronger effect = higher value.
The target of test [15] is Photoreceptor-specific nuclear receptor (Homo sapiens) (UniProt Q9Y5X4). As to the kind of experiment: retest of NR2E3-NCOR disrupting agonists – cell-based, luminescence, CHO-S two-hybrid, confirmation (AID 624378;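 active = average inhibition above a cutoff equal to the mean inhibition of all tested compounds plus one SD, cut at about 70% in these data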;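 also: 0% = DMSO in NR2E3 cells and 100% = DMSO in cells lacking NR2E3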). Particulars: CHO-S mammalian two-hybrid NR2E3-NCOR, luciferase luminescence; at 3.98 µM; stronger effect = higher value.
The nature of test [16]: nonselective effects on VP16 transactivation – cell-based, luminescence, CHO-S, high throughput, counter-screen for NR2E3 agonist project, confirmation (AID 624379;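 active = mean inhibition above a cutoff equal to the average over all tested compounds plus one standard deviation, cut at about 70% in these data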;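 also: 0% = DMSO with VP16-transfected cells and 100% = DMSO with cells lacking VP16; higher means less reporter light so more repression of VP16 activity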). As to conditions: CHO-S GAL4-VP16 luciferase reporter, at 3.98 µM, stronger effect = higher value.
For test [17], the system named is DAF-12 nuclear receptor (Heterodera glycines), GAL4-LBD fusion. Put plainly: hgDAF-12 GAL4 fusion reporter activation, retest – cell-based, luminescence, HEK293, GAL4-LBD fusion, confirmation (AID 743050;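 active = mean activation over triplicate wells above the hit cutoff derived from the earlier primary screen, cut at about 11% in these data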;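 also: 0% = DMSO low control and 100% = 2 mM sodium butyrate high control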). Particulars: HEK293 GAL4-hgDAF12 luciferase reporter, agonist mode; at 6.8 µM; stronger effect = higher value; percent of butyrate response.
Test [18] deals with Oxysterols receptor LXR-beta (Homo sapiens) (UniProt P55055). Put plainly: nonspecific reporter activation via LXR – cell-based, luminescence, HEK293, H. glycines campaign, counter-screen for hgDAF-12 agonist project, confirmation (AID 743051;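 active = mean activation of the triplicate above a set limit carried over from the primary screen, none filed active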). As to conditions: HEK293 Gal4-LXR luciferase reporter, 24 h; at 6.8 µM; stronger effect = higher value.
The target in test [19] is Galanin receptor type 2 (Homo sapiens) (UniProt O43603). Put plainly: blockers of human galanin receptor 2 – cell-based, confirmation (AID 866; in the data active = inhibition above about 27%;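 also: cells stimulated with galanin at about its EC80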). As to conditions: GALR2-expressing cells, antagonist mode, at 4 µM, stronger effect = higher value.
The nature of test [20]: nonspecific BLA reporter inhibition – CHO NFAT-bla cells, FRET readout, counter-screen for GALR2 antagonist project, confirmation (AID 867;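 active = inhibition above the mean inhibition across tested compounds plus 3 SD, cut at about 27% in these data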;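 also: 0% = 500 nM thapsigargin stimulated wells and 100% = unstimulated BSA only wells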). Particulars: beta-lactamase FRET, thapsigargin-stimulated, at 4.2 µM, stronger effect = higher value.

Chain of Peroxisome proliferator-activated receptor gamma (Homo sapiens) (P37231 whole entry, looked up): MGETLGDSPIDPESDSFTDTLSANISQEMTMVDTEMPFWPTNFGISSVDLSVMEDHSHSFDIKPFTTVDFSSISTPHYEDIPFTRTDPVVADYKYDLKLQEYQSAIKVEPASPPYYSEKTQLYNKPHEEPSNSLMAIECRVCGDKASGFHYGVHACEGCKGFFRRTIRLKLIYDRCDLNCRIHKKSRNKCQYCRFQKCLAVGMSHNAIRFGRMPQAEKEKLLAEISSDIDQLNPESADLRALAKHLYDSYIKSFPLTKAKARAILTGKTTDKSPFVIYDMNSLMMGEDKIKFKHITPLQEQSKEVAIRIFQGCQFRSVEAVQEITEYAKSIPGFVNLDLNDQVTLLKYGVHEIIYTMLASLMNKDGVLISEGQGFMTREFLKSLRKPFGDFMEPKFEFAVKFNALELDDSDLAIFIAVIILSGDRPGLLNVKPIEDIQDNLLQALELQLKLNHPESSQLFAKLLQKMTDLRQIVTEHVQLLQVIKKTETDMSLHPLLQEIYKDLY
Chain of Oxysterols receptor LXR-beta (Homo sapiens) (P55055 whole entry, looked up, the tested form may be a part): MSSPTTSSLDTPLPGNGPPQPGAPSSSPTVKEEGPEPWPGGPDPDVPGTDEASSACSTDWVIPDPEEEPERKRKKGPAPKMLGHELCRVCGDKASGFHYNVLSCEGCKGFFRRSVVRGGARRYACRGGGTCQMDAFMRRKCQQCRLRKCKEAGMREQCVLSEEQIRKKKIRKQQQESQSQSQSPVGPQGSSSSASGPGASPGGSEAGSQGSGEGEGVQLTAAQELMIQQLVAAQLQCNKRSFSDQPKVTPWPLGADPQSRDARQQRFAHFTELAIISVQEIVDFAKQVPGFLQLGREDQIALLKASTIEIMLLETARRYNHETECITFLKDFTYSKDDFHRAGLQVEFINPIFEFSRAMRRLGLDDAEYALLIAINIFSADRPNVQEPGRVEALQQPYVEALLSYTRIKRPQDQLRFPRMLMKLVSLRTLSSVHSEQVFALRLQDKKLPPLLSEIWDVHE
Chain of Photoreceptor-specific nuclear receptor (Homo sapiens) (Q9Y5X4 whole entry, looked up): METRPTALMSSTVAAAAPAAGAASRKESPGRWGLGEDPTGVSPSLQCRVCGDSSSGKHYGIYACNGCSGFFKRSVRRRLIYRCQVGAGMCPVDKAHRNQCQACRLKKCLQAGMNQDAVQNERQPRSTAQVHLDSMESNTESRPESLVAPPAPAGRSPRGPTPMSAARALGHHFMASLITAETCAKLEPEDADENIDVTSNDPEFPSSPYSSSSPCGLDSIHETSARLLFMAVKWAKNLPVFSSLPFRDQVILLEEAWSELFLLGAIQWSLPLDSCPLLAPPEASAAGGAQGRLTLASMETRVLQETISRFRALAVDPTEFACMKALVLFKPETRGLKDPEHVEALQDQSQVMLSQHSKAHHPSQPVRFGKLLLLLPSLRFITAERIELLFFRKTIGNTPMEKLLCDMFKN
Chain of COUP transcription factor 2 (Homo sapiens) (P24468 whole entry, looked up): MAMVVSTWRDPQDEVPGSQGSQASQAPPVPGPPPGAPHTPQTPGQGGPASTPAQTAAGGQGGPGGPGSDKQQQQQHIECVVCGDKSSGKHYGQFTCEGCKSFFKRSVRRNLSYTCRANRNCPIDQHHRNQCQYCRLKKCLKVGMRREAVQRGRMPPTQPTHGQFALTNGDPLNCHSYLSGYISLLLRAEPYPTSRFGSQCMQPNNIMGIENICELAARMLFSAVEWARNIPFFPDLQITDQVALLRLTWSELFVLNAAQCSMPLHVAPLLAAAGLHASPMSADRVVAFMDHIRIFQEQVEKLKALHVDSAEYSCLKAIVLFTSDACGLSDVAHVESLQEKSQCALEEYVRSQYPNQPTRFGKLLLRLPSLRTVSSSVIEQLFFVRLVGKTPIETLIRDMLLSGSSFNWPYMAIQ
Chain of Nuclear receptor subfamily 5 group A member 2 (Homo sapiens) (O00482 whole entry, looked up): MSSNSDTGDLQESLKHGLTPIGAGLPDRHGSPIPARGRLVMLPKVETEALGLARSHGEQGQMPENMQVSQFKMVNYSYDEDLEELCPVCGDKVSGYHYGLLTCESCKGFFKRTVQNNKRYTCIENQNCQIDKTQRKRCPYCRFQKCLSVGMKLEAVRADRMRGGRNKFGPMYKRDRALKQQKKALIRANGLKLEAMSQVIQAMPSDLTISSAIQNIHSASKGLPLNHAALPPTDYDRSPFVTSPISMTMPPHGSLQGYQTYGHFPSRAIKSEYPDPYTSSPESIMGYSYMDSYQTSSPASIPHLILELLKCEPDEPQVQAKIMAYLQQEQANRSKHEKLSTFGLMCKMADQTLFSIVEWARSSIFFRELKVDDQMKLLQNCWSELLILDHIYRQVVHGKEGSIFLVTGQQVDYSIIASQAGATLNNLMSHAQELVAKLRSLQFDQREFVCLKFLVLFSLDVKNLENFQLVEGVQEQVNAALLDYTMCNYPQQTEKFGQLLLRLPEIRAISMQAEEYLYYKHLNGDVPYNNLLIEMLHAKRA
Chain of Steroidogenic factor 1 (Homo sapiens) (Q13285 whole entry, looked up, the tested form may be a part): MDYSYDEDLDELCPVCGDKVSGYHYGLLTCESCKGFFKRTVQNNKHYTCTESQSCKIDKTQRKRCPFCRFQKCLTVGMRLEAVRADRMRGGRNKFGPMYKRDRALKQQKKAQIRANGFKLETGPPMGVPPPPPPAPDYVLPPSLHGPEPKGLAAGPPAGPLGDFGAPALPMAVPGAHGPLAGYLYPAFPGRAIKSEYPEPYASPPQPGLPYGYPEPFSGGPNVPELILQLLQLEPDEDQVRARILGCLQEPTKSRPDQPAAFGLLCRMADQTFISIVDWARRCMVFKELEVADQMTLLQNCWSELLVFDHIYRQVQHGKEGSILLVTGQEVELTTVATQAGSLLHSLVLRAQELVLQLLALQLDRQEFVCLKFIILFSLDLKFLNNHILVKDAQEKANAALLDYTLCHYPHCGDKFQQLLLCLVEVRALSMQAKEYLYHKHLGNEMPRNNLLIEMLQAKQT
Chain of Peroxisome proliferator-activated receptor gamma (Homo sapiens) + Nuclear receptor coactivator 3 (Homo sapiens) (P37231 whole entry, looked up): as the sequence (P37231 whole entry, looked up) above
Chain of Peroxisome proliferator-activated receptor gamma (Homo sapiens) + Nuclear receptor coactivator 3 (Homo sapiens) (Q9Y6Q9 whole entry, looked up): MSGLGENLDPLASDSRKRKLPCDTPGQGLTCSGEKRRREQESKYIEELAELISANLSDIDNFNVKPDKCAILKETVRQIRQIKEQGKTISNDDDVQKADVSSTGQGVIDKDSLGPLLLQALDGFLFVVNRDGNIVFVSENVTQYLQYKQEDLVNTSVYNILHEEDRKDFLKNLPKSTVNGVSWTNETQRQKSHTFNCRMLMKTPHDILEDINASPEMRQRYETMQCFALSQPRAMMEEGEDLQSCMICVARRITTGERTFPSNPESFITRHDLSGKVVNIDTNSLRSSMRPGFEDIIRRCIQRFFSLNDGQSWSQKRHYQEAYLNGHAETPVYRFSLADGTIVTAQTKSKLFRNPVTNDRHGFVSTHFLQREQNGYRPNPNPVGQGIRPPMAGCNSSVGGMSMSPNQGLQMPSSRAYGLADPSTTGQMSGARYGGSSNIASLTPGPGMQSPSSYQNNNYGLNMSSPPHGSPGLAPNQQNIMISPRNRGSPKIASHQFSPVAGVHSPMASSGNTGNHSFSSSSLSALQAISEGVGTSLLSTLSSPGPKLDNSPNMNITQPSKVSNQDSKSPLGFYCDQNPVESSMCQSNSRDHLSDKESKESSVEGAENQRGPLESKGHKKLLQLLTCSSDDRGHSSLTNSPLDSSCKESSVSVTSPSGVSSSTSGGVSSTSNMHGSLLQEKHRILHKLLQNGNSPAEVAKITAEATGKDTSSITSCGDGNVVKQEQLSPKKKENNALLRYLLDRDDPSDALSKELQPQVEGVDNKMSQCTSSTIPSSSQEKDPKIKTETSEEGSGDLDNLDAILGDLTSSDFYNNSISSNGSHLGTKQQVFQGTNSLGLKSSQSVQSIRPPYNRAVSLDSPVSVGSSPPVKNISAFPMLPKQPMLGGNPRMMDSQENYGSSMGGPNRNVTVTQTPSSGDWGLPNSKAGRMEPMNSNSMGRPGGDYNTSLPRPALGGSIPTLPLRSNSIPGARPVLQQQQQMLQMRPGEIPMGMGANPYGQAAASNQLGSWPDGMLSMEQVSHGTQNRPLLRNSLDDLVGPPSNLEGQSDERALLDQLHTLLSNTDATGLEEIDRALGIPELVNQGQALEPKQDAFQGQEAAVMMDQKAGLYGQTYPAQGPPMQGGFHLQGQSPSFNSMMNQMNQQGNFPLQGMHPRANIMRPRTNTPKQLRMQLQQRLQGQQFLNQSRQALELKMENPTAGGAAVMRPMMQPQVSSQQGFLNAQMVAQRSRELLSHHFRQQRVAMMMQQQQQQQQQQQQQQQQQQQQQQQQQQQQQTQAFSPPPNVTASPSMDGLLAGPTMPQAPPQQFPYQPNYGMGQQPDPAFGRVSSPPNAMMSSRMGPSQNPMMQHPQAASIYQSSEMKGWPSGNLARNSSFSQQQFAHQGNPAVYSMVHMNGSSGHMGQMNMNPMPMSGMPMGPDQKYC

For `O=C(Nc1nc(-c2ccc3c(c2)OCO3)cs1)c1ccncc1`, the inhibition in test [1] was 49.5% (active); in [2], 11.5%; in test [3], 6.97%; in [4], -26.7%; in test [5], 50.7% (active).

As to `COc1cccc(-c2nc3cc(C)ccc3o2)c1`, the inhibition in test [1] is 1.5%; in [2] it was -23.8%; in test [3] it was -109%. For the same compound, the activation in test [6] was 2.33%; in test [7], 16.7% (active).

For `Cc1ccc(-c2cc(C(=O)NCc3cn(C)nc3C)c3cc(Br)ccc3n2)cc1`, the activation in [8] is 25.7% (active); in test [9], 15.9%; in test [10] it was 16.9%.

Turning to `COc1ccc(NS(=O)(=O)c2ccc(NC(=O)c3ccc(N(C)S(C)(=O)=O)cc3)cc2)cc1`, the inhibition was 56.6% (active) in [1]; 9.03% in test [2]; 5.2% in test [3]; 19.3% in [11]; 50.5% (active) in test [12]; 46.7% (active) in test [13]. The inhibition in [14] is 40.7% (active); in test [4] it was 8.59%; in test [5] it was 45% (active).

Take `CCOc1ccc(NC(=O)CSc2ncnc3c2sc2ccccc23)cc1`: the results for the activation in [8], in [9] and in test [10] were 46% (active), 29.5% (active) and 32.6% (active), respectively.

For the compound `CCCOC(=O)c1[nH]c2c(c1C)C(=O)CC(c1cc(OC)c(OC)c(OC)c1)C2` (configuration not stated), the inhibition in test [1] is 61% (active); in test [2], 29% (active); in [3], 25.8% (active); in [15], 73.9% (active); in [16] it was 65%; in test [11] it was 29% (active). The inhibition in test [12] is 54.7% (active); in [13], 54.1% (active); in test [14] it was 41% (active); in test [4], 6.54%; in [5] it was 49.6% (active).

For `COc1ccc(S(=O)(=O)Nc2ccc3oc(C)c(C(C)=O)c3c2)cc1`, the inhibition in test [1] is 32.3%; in test [2] it was 13.4% (active); in test [3], 20.4% (active); in test [15] it was 93% (active); in [16], 79.4% (active); in test [4], 1.7%. Also, the inhibition in [5] was 20.7%.

For `COc1ccc(Nc2ncc(F)c(N3CCOCC3)n2)cc1`, the inhibition in test [1] was 3.37%; in test [2], -21.5%; in test [3], -107%. Moreover, the values for the activation in test [17] and in [18] were 16.1% (active) and 1%, respectively.

On to `Cc1ccc(F)cc1NC(=O)Cc1nn(C)c(=O)c2ccccc12`, for which the inhibition in [19] was 33.5% (active); in test [20], 12.4%; in [1], 51.9% (active); in [2], 16.1% (active); in test [3] it was 21.2% (active); in [15] it was 65.1%. Besides, the inhibition was 61.5% in test [16], 9% in [4] and 48.1% (active) in [5].

Consider `O=c1oc(/C=C/c2ccccc2)nc2ccccc12`, for which the values for the inhibition in [1], in [2] and in test [3] were 10.7%, -7.17% and -42.9%, respectively. For the same compound, the activation was 14.4% (active) in test [17] and 0.58% in test [18].

These data come from PubChem BioAssay.
